# In paper PMC7862700, “An all-to-all approach to the identification of sequence-specific readers for epigenetic DNA modifications on cytosine”:
# Tests used:
# Assay in all cases: DAPPL (digital affinity profiling via proximity ligation, sequencing); 10 mM Tris-HCl pH 7.5, 50 mM NaCl, 1 mM DTT, 4% glycerol, room temperature, 30 min; GST-TFs on glutathione beads, 16-mer random dsDNA library, 0.1% formaldehyde crosslink after washing; high values mean tight binding
# [1] = biological target: T1, FLI1 (Homo sapiens, UniProt Q01543 1-452); details: protein: recombinant; tags: N-terminal GST; dsDNA, one strand shown
# T1 sequence: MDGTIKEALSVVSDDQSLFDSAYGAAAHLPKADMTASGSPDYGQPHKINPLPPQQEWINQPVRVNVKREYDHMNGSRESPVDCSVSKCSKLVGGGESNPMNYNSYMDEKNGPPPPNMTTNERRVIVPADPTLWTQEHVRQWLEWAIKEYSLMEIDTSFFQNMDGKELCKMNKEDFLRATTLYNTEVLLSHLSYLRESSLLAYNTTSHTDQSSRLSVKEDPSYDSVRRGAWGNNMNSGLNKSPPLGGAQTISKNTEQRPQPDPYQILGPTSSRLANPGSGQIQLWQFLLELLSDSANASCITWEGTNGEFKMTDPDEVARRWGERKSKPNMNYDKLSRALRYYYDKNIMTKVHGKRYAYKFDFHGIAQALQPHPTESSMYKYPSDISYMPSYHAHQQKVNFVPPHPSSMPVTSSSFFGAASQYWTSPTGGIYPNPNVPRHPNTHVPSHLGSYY
# How it was run: (§1)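 Beads coated with glutathione captured GST-fused human transcription factors that had been expressed in yeast, and the factors were then given DNA barcodes and pooled with a tag-only sample. The pools were incubated with 200 nmole of a random double-stranded 16-mer DNA library in Tris/NaCl/DTT/glycerol buffer for 30 min at room temperature, washed, crosslinked with 0.1% formaldehyde and proximity-ligated with BsaI/T4 ligase at 37 °C for 1 h. PCR amplification and Illumina NextSeq500 sequencing came last. Binding signal is each hexamer's read frequency for a factor divided by its frequency for the tag-only sample.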
# [2] = biological target: T2, ELK1 (Homo sapiens, UniProt P19419 1-428); details: protein: recombinant; tags: N-terminal GST; dsDNA, one strand shown
# T2 sequence: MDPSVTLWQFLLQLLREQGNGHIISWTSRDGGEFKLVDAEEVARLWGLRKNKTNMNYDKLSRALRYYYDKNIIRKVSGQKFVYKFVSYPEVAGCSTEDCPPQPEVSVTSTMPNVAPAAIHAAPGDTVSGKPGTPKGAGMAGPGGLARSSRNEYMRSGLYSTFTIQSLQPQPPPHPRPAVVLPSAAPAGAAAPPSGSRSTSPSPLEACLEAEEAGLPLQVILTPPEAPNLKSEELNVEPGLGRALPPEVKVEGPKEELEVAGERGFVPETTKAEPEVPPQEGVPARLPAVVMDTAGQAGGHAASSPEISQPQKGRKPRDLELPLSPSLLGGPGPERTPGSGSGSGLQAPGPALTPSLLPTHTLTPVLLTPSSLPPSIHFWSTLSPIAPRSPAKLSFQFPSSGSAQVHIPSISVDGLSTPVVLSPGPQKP
# How it was run: as §1
# [3] = biological target: T3, GABPA (Homo sapiens, UniProt Q06546 1-454); details: protein: recombinant; tags: N-terminal GST; dsDNA, one strand shown
# T3 sequence: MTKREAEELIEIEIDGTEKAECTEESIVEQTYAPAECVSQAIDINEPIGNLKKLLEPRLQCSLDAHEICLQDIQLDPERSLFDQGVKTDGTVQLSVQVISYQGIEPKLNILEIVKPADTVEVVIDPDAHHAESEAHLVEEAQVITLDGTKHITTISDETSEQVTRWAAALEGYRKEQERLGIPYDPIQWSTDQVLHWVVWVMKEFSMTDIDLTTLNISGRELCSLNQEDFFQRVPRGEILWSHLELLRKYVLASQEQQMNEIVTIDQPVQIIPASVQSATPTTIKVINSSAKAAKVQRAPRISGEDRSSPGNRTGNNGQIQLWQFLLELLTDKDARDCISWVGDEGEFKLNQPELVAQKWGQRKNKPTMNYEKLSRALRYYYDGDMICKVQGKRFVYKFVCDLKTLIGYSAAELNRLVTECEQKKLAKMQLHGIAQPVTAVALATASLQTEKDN
# How it was run: as §1
# [4] = biological target: T4, ERG (Homo sapiens, UniProt P11308 1-479); details: protein: recombinant; tags: N-terminal GST; dsDNA, one strand shown
# T4 sequence: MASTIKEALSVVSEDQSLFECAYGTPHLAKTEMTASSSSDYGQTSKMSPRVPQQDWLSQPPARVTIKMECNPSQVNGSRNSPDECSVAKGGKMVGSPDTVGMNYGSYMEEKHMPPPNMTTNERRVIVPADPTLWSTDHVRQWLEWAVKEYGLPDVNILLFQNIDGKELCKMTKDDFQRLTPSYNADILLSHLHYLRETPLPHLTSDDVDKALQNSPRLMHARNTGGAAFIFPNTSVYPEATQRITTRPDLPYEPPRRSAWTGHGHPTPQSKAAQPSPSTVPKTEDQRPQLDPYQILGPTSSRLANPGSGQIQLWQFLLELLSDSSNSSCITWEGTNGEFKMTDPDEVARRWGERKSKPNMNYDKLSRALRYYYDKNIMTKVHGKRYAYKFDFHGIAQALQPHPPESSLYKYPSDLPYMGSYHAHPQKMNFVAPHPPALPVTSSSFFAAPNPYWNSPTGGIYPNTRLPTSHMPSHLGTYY
# How it was run: as §1
# [5] = biological target: ELF1 (Homo sapiens, UniProt P32519 1-619); details: protein: recombinant; tags: N-terminal GST; dsDNA, one strand shown
# Sequence of ELF1 (P32519 whole entry): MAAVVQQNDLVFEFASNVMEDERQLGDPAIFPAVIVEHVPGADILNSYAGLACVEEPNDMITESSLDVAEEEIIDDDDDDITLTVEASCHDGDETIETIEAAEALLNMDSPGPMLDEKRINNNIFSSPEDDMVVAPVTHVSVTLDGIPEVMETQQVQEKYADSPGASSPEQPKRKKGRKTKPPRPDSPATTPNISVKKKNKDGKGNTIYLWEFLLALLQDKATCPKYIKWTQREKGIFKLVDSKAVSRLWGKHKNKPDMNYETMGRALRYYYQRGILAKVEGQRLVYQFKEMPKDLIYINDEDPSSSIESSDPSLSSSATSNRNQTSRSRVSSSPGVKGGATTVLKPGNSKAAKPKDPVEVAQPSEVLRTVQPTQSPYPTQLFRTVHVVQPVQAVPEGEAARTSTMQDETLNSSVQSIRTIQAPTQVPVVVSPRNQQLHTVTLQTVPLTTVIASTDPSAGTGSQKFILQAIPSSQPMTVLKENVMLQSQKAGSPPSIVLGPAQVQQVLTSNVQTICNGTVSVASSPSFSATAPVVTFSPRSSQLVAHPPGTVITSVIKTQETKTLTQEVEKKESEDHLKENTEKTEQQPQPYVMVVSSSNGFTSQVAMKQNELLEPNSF
# How it was run: as §1
# [6] = biological target: T5, EHF (Homo sapiens, UniProt Q9NZC4 1-300); details: protein: recombinant; tags: N-terminal GST; dsDNA, one strand shown
# T5 sequence: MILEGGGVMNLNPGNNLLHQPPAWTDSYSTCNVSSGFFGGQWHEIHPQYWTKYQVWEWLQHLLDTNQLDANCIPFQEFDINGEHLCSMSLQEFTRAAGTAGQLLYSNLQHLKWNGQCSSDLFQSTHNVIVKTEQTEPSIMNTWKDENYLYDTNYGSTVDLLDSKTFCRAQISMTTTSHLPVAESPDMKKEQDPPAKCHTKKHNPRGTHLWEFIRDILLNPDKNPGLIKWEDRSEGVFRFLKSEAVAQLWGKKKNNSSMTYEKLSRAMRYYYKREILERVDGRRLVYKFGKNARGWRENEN
# How it was run: as §1
# [7] = biological target: SPI1 (Homo sapiens, UniProt P17947 1-270); details: protein: recombinant; tags: N-terminal GST; dsDNA, one strand shown
# How it was run: as §1
# [8] = biological target: SPIB (Homo sapiens, UniProt Q01892 1-262); details: protein: recombinant; tags: N-terminal GST; dsDNA, one strand shown
# Sequence of SPIB (Q01892 whole entry): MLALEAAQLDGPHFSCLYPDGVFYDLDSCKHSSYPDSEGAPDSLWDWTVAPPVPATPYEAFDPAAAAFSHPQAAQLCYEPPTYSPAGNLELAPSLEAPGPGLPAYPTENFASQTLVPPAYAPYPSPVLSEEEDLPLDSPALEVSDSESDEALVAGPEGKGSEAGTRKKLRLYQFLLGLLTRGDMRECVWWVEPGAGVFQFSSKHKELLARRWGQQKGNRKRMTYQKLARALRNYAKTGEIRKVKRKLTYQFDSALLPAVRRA
# How it was run: as §1
# [9] = biological target: T6, ELK3 (Homo sapiens, UniProt P41970 1-407); details: protein: recombinant; tags: N-terminal GST; dsDNA, one strand shown
# T6 sequence: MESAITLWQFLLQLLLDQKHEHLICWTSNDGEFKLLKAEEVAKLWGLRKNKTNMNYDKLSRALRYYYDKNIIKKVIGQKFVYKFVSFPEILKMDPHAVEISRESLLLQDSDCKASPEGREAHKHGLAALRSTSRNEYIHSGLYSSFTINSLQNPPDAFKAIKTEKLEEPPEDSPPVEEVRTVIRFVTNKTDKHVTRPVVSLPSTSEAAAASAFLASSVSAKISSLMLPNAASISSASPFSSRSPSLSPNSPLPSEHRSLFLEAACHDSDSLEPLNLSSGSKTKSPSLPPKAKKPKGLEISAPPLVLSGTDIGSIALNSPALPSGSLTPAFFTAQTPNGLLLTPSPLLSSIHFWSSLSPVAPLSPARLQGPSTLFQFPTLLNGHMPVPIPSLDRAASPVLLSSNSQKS
# How it was run: as §1
# [10] = biological target: T7, FEV (Homo sapiens, UniProt Q99581 1-238); details: protein: recombinant; tags: N-terminal GST; dsDNA, one strand shown
# T7 sequence: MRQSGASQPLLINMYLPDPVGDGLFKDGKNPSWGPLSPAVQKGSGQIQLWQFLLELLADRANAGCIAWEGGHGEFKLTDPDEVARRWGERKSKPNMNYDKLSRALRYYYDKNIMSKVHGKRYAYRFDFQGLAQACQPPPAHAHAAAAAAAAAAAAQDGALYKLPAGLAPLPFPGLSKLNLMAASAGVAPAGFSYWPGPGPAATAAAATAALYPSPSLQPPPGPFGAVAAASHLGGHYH
# How it was run: as §1
# [11] = biological target: ETV5 (Homo sapiens, UniProt P41161 1-510); details: protein: recombinant; tags: N-terminal GST; dsDNA, one strand shown
# Sequence of ETV5 (P41161 whole entry): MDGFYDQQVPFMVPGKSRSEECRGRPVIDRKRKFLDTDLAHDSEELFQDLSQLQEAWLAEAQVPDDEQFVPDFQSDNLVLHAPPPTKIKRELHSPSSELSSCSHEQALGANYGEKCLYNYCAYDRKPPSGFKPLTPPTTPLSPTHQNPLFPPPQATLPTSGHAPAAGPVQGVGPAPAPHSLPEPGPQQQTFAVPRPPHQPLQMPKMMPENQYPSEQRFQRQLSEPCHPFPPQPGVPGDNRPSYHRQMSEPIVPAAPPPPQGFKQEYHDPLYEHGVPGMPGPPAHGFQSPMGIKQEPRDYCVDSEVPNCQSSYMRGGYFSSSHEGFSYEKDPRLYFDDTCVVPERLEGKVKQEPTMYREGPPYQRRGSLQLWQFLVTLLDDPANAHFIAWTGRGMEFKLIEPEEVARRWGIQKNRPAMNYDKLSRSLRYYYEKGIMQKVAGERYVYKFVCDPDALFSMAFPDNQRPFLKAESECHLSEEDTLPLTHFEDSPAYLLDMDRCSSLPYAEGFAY
# How it was run: as §1
# [12] = biological target: HSF1 (Homo sapiens, UniProt Q00613 1-529); details: protein: recombinant; tags: N-terminal GST; chain copies: 3; dsDNA, one strand shown
# Sequence of HSF1 (Q00613 whole entry): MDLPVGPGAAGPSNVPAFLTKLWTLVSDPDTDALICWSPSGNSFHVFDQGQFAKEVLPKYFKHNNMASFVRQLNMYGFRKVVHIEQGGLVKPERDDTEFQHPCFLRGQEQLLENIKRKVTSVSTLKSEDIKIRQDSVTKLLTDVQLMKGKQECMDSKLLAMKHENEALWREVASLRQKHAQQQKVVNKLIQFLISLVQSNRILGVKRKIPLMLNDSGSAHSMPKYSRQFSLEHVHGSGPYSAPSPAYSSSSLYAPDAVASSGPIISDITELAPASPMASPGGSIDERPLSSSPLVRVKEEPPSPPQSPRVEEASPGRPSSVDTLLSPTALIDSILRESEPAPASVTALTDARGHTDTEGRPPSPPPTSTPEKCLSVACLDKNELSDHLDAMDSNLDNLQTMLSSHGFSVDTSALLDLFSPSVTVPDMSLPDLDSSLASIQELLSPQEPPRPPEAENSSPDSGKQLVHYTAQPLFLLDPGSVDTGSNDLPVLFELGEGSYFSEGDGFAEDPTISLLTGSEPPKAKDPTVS
# How it was run: as §1
# [13] = biological target: T8, SPIC (Homo sapiens, UniProt Q8N5J4 1-248); details: protein: recombinant; tags: N-terminal GST; dsDNA, one strand shown
# T8 sequence: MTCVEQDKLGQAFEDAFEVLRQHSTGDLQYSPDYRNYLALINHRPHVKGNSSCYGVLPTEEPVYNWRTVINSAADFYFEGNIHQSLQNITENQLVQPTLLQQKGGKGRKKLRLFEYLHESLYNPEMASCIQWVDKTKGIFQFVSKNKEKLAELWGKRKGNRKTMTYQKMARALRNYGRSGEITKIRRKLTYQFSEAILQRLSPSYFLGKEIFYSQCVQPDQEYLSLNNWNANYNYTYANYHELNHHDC
# How it was run: as §1
# [14] = biological target: ELF4 (Homo sapiens, UniProt Q99607 1-663); details: protein: recombinant; tags: N-terminal GST; dsDNA, one strand shown
# Sequence of ELF4 (Q99607 whole entry): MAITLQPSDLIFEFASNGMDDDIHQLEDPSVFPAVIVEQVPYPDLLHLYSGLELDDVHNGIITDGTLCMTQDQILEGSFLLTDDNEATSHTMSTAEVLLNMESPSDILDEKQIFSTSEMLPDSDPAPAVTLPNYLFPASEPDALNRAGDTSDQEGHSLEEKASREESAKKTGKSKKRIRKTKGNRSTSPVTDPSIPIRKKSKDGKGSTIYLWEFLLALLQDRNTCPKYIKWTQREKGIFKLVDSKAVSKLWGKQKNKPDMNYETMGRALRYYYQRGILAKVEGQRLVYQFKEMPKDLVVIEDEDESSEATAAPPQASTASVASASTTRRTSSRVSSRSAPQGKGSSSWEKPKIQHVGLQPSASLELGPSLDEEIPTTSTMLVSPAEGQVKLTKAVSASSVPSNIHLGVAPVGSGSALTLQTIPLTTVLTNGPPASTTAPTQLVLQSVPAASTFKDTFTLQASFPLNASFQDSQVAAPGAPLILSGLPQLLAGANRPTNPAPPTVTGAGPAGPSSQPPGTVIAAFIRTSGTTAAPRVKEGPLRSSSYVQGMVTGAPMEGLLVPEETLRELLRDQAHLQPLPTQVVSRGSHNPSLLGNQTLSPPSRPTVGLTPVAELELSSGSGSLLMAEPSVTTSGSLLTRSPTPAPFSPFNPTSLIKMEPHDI
# How it was run: as §1
# [15] = biological target: T9, ELK4 (Homo sapiens, UniProt P28324-2 1-405); details: protein: recombinant; tags: N-terminal GST; dsDNA, one strand shown
# T9 sequence: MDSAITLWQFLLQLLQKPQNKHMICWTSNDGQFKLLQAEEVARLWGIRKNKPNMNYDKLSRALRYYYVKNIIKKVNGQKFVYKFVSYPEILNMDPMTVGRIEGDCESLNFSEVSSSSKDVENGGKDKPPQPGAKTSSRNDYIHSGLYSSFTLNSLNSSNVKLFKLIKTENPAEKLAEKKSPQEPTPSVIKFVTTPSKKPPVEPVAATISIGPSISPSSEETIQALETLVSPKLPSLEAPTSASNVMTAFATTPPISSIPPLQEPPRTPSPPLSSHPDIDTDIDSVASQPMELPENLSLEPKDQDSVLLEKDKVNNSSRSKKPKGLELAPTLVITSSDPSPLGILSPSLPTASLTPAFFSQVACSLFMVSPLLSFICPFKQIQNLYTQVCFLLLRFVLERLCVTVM
# How it was run: as §1
# [16] = biological target: T10, ETV2 (Homo sapiens, UniProt O00321 1-342); details: protein: recombinant; tags: N-terminal GST; dsDNA, one strand shown
# T10 sequence: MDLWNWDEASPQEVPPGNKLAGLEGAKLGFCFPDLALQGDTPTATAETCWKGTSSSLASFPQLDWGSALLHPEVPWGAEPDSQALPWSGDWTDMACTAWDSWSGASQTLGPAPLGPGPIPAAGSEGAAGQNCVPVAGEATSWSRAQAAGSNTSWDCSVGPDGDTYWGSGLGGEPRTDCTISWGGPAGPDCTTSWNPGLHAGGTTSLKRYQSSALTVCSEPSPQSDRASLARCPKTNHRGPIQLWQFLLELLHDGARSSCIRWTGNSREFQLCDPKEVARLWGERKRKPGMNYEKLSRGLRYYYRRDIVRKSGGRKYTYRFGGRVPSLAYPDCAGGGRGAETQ
# How it was run: as §1
# [17] = biological target: T11, ELF3 (Homo sapiens, UniProt P78545 1-371); details: protein: recombinant; tags: N-terminal GST; dsDNA, one strand shown
# T11 sequence: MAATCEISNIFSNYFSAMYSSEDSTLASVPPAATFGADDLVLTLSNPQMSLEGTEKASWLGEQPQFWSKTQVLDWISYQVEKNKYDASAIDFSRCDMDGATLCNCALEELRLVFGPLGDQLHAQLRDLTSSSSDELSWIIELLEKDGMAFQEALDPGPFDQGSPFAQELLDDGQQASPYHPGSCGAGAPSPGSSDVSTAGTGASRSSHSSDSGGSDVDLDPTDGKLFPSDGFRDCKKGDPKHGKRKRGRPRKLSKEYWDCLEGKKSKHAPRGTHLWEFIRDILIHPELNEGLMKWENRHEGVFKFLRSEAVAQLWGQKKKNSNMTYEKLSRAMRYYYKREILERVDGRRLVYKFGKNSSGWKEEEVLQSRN
# How it was run: as §1
# [18] = biological target: CRX (Homo sapiens, UniProt O43186 1-299); details: protein: recombinant; tags: N-terminal GST; dsDNA, one strand shown
# Sequence of CRX (O43186 whole entry): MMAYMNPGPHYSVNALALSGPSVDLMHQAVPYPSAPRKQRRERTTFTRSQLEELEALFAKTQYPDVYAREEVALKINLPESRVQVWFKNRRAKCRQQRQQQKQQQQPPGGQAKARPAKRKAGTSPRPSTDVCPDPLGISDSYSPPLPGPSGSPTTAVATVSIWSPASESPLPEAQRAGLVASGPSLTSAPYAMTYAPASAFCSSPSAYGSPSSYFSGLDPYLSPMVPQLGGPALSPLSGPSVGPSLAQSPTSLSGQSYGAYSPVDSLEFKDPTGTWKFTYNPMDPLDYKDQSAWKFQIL
# How it was run: as §1
# [19] = biological target: ETV1 (Homo sapiens, UniProt P50549 1-477); details: protein: recombinant; tags: N-terminal GST; dsDNA, one strand shown
# Sequence of ETV1 (P50549 whole entry): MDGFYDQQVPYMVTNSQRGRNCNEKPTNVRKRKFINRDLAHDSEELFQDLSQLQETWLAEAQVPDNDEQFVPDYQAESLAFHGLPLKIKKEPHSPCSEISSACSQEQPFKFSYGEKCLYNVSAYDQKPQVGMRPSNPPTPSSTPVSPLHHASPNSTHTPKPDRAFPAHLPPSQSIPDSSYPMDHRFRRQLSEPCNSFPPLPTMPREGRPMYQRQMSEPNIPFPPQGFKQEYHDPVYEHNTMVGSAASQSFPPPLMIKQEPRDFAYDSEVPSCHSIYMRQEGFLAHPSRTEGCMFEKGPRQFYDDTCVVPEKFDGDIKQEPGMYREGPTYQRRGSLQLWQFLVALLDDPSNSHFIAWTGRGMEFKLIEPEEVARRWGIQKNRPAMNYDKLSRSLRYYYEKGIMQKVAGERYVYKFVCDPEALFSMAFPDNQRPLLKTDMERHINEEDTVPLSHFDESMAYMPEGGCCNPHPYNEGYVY
# How it was run: as §1
sequence,measurement,setting,value
CCCCCT,binding signal,[1],"1.22 fold enrichment (6-mer frequency, TF over GST control)"
same,binding signal,[2],"1.26 fold enrichment (6-mer frequency, TF over GST control)"
same,binding signal,[3],"1.25 fold enrichment (6-mer frequency, TF over GST control)"
same,binding signal,[4],"1.21 fold enrichment (6-mer frequency, TF over GST control)"
same,binding signal,[5],"1.33 fold enrichment (6-mer frequency, TF over GST control)"
same,binding signal,[6],"1.26 fold enrichment (6-mer frequency, TF over GST control)"
same,binding signal,[7],"1.19 fold enrichment (6-mer frequency, TF over GST control)"
same,binding signal,[8],"1.24 fold enrichment (6-mer frequency, TF over GST control)"
same,binding signal,[9],"1.32 fold enrichment (6-mer frequency, TF over GST control)"
same,binding signal,[10],"1.18 fold enrichment (6-mer frequency, TF over GST control)"
same,binding signal,[11],"1.29 fold enrichment (6-mer frequency, TF over GST control)"
same,binding signal,[12],"1.02 fold enrichment (6-mer frequency, TF over GST control)"
same,binding signal,[13],"1.31 fold enrichment (6-mer frequency, TF over GST control)"
same,binding signal,[14],"1.35 fold enrichment (6-mer frequency, TF over GST control)"
same,binding signal,[15],"1.58 fold enrichment (6-mer frequency, TF over GST control)"
same,binding signal,[16],"1.17 fold enrichment (6-mer frequency, TF over GST control)"
same,binding signal,[17],"1.39 fold enrichment (6-mer frequency, TF over GST control)"
same,binding signal,[18],"1.07 fold enrichment (6-mer frequency, TF over GST control)"
same,binding signal,[19],"1.2 fold enrichment (6-mer frequency, TF over GST control)"
